Compound activity from PubChem BioAssay.
Compounds with a hit are over-represented: about 2.8% of the library has one in this group of screens.
WRN inhibitor: blocks human WRN helicase. Q14191. WRN helicase unwinding, fluorescent forked duplex, kinetic. Potency, µM (doses to about 114 µM), inactives show top-dose activity change, negative = inhibition, hits mostly inhibitors. 360,000 tested, 0.46% active; further: potency means the concentration at half of the fitted maximal effect; on the % scale 0 is the no-effect control and ±100 the full control effect; nearly all actives have a fitted effect of over 55% in size
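Kinetic fluorescence helicase assay: unwinding of a quenched forked DNA duplex (100 nM final) with 2 mM ATP final raises red fluorescence (525/598 nm). Compounds sat 15 min at room temperature with 20 nM WRN beforehand.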
POLI inh: inhibitors of human DNA polymerase iota. Q9UNA4. Pol iota fluorescent replication assay, 10 min. Potency, µM (doses to about 115 µM), for inactives: top-dose activity, negative = inhibition, actives largely listed as inhibitors. 390,000 tested, 1% active; further: potency means the concentration at half of the fitted maximal effect
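Pol iota at 10 nM preincubated 15 min with compounds at room temperature; reaction started with fluorescent substrate, 50 nM final. Fluorescence read kinetically at 0 and 10 min; buffer-only wells as negative control.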
POLB inh: inhibitors of human DNA polymerase beta. P06746. AID 485314. Potency, µM (highest dose often 114 µM), for inactives: at the top dose activity change, negative = inhibition, most hits filed as inhibitors. Pol beta primer extension/strand displacement, fluorescence kinetic. 340,000 tested, 1.3% active; further: potency means the concentration at half of the fitted maximal effect; on the % scale 0 is the no-effect control and ±100 the full control effect
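Values derive from four-parameter Hill fits of normalized kinetic data: reads at 0 and 10 min following addition of 50 nM substrate to 10 nM Pol beta preincubated 15 min with compound.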
Pol eta inh: inhibitors of human DNA polymerase eta. Q9Y253. recombinant Pol eta, fluorescent DNA replication assay. Potency, µM (doses to about 114 µM), without a hit: top-dose activity change, negative = inhibition, usual class: inhibitors. 390,000 tested, 1.2% active. AID 588591; further: potency means the concentration at half of the fitted maximal effect; on the % scale 0 is the no-effect control and ±100 the full control effect
Target sequence (Q9Y253 whole entry, looked up): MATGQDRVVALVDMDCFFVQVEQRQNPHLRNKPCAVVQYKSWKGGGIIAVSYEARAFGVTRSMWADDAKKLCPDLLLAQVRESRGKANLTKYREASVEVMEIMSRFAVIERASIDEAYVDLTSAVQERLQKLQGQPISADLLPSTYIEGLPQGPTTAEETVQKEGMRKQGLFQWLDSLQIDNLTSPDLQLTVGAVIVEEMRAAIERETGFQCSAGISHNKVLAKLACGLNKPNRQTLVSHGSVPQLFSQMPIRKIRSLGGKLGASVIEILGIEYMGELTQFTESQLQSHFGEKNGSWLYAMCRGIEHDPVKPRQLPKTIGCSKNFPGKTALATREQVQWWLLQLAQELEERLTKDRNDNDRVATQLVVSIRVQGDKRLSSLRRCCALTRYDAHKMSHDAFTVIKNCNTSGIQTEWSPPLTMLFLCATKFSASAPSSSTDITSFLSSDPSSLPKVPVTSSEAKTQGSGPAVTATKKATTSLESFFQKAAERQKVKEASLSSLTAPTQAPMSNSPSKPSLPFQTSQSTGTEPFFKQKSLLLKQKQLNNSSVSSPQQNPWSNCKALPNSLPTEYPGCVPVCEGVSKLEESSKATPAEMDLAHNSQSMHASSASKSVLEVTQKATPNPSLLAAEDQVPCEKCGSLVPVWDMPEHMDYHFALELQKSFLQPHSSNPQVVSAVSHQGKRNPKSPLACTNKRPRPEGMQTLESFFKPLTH
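Pol eta (10 nM) was preincubated with compounds for 15 min at room temperature, after which fluorescent replication substrate (50 nM final) was added to start the reaction. Fluorescence was read kinetically at 0 and 10 min.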
PI5P4Ka inh: PI5P4K alpha (human) kinase inhibition; P48426; PI5P4Kalpha enzyme, ADP-Glo luminescence, 60 min; stronger effect = lower value; max response, %; 330,000 tested, 1.2% active; AID 652105; active means max response of -50% or lower; inconclusive means between -30% and -50%; inactive means -30% or higher; further: value at the top dose of about 77 µM; on the % scale 0 is the no-effect control and ±100 the full control effect
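Compounds were pin-transferred onto PI5P4Kalpha and substrate in HEPES pH 7.4 buffer with EGTA, CHAPS and 5% DMSO. ATP (5 microM final) started the reaction, which ran 60 minutes at room temperature before ADP-Glo detection.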
Pol kappa inh: inhibitors of human DNA polymerase kappa; Potency, µM (series often up to 107 µM), for inactives: top-dose activity, negative = inhibition, most hits filed as inhibitors; AID 588579; 400,000 tested, 0.53% active; purified Pol kappa, fluorescent DNA synthesis assay, 10 min; Q9UBT6; further: potency means the concentration at half of the fitted maximal effect; on the % scale 0 is the no-effect control and ±100 the full control effect
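Kinetic fluorescence screen: compound preincubated 15 min RT with 10 nM enzyme; 50 nM substrate (final) initiates; reads at 0/10 min.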
* hit, by the source's call; ? = inconclusive; . = no result given; [ ] = remark or other dose. Unless noted, the call rests on the fitted dose curve; in most records, active means well fitted curve in the direction sought with a large enough effect; inconclusive means small, poorly fitted or top-dose-only effect, or another doubt; inactive means no such curve, though single readings can be large; an effect the other way counts as inactive or inconclusive.

SMILES	WRN inhibitor	POLI inh	POLB inh	Pol eta inh	PI5P4Ka inh	Pol kappa inh
COC(=O)c1cccc(Cn2c(Cl)c(/C=N/Nc3ccccc3C)sc2=O)c1	-12.5%	0.4%	?	-19.3%	-12.1	-11.7%
Cc1ccc(-c2ccc(=O)n(CC(=O)NCc3ccco3)n2)cc1	-2.5%	15.6%	8.0%	-12.1%	.	-2.5%
COc1cc(OC)c([N+](=O)[O-])cc1/C=N/NC(=O)c1ccncc1	-0.7%[11.6 µM]	?	19.4%	31.6µM*	2.0	-36.5%
CC(=O)C(Sc1nn(C)c(=S)s1)C(=O)Nc1ccccc1 (stereo not drawn)	-20.5%	10.9%	-1.3%	-7.3%	-82.6*	1.1%
COC(=O)CSc1nc2c(c(-c3ccco3)c1C#N)CCCC2	-28.9%	?	22.4µM*	?	?	-11.4%
Cc1c2cnccc2c(C)c2c1oc1ccccc12	4.7%[11.6 µM]	-10.7%	.	?	15.5	-3.7%
O=C(COc1ccc(F)cc1)OCc1cc(=O)n2nc(-c3cccs3)sc2n1	.	?	?	-9.9%	.	?
O=C(CSCn1nnc2c(=O)[nH]c(Cc3ccc(F)cc3)nc21)Nc1ccccc1	.	37.1%	0.3%	-10.5%	.	0.0%
Cc1ncc(CO)c2c1Oc1nc(-c3ccccc3)nc(SCC(=O)N3CCCCC3)c1C2	0.1%	22.0%	6.8%	?	-8.0	-12.8%
CN(Cc1ccccc1)C(=O)c1c[nH]c2ccc(S(=O)(=O)Nc3ccccc3F)cc2c1=O	.	-31.6%	25.1µM*	?	.	?
CCNc1nc(NCC)n2c(SCC(=O)Nc3ccccc3C(F)(F)F)nnc2n1	2.1%[11.6 µM]	79.4µM*	.	?	-15.7	?
O=C(/C=C/c1ccco1)NC(=S)Nc1ccccc1N1CCCC1	-9.5%	29.6%	0.7%	13.6%	1.9	-17.8%[60.1 µM]
CCC(=O)Nc1ccc(S(=O)(=O)NCc2cccn2Cc2cccc(C)c2)cc1	.	89.1µM*	24.8%	-18.4%	.	-10.6%[60.1 µM]
O=C(CCn1cccc1)NCc1ccc2c(c1)OCO2	-21.5%[57.1 µM]	?	50.1µM*	?	-26.7	?
O=C(N=Nc1c(O)[nH]c2ccccc12)c1cccc(S(=O)(=O)Nc2ccccc2Cl)c1	-17.2%	3.4%	2.5%	-4.4%	-21.7	-10.0%
COc1cc(OC)c(OC)cc1/C=C/c1ccc2ccccc2[n+]1C	.	-10.0%	.	.	.	-26.5%
Cc1ccc(NC(=O)CN(C)C(=O)Cc2ccc(Cl)c(Cl)c2)cc1	-6.7%	11.9%	-2.3%	-14.5%	12.8	-4.3%
COc1ccc(C2C(C(=O)/C=C/c3ccco3)=C(O)C(=O)N2CCN2CCOCC2)cc1 (stereo not drawn)	-21.2%	20µM*	?	-27.8%	0.9	-24.0%
CCc1nc2cccnc2n1-c1ccc(CC(=O)Nc2cccc(C)c2C)cc1	.	28.0%	20.5%	-5.2%	.	-2.9%
O=c1sc2ccccc2c(=O)n1Cc1ccccc1F	-9.7%	23.1%	2.1%	-7.4%	5.8	-6.4%
Cc1ccc(Nc2ncc3c(=O)[nH][nH]c(=O)c3n2)cc1	-5.8%	22.1%	.	2.4%	-61.0*	-23.0%
N#CC(C#N)=C1C=CC=CN1/C(=C\c1ccco1)C(=O)c1ccc(Br)cc1	56.2µM*	-16.7%	-6.5%	-26.2%	4.1	-4.4%
COC(=O)N/N=C/c1ccc(-c2cccc(Cl)c2)o1	-4.4%	188.6%	12.6%	-20.1%	3.2	-7.1%
COC(=O)c1c(NC(=O)/C=C/C(=O)O)sc(C)c1-c1ccc(C(C)C)cc1	9.5%	21.5%	-5.0%	79.4µM*	-6.8	-16.7%
Cc1cc(C)n2[nH]c(=O)c(N=Nc3ccc(S(N)(=O)=O)cc3)c2n1	-12.3%[57.1 µM]	16.4%	0.0%	-6.8%	2.6	-11.8%
SMILES	WRN inhibitor	POLI inh	POLB inh	Pol eta inh	PI5P4Ka inh	Pol kappa inh
Cc1ccc(C)c(N2CCN(S(=O)(=O)c3cc4c(cc3C)NC(=O)CO4)CC2)c1	0.2%	-13.7%	3.1%	-5.8%	0.1	7.9%
COc1cccc(C(=O)Nc2cccc(OCc3cc(=O)n4cccc(C)c4n3)c2)c1	.	10.2%	-0.7%	2.8%	.	-8.8%[60.1 µM]
Cc1nc2ccccc2c(=O)n1/N=C/c1c(O)ccc2oc3c(c12)CCCC3	-8.4%[57.1 µM]	89.1µM*	3.8%	-8.1%	7.2	0.9%
O=C(O)c1cccc(S(=O)(=O)Nc2cccc(S(=O)(=O)N3CCCCCC3)c2)c1	0.5%[11.6 µM]	89.1µM*	3.6%	2.5%	-1.6	-15.5%
Cc1ccc(Nc2nnc(SC/C(O)=C(\C#N)c3nc4ccccc4[nH]3)s2)c(C)c1	-26.0%	?	-13.4%	31.6µM*	-60.0*	-30.4%
C=C1C[C@@]23CC[C@H]4[C@@](C)(CCC[C@@]4(C)C(=O)OC4OC(CO)C(O)C(O)C4O)[C@@H]2CC[C@]1(OC1OC(CO)C(O)C(O)C1OC1OC(CO)C(O)C(O)C1O)C3 (stereo partly drawn)	.	.	.	.	.	0.9%[60.1 µM]
Cc1ccc(SCC(=O)Nc2ccc(S(=O)(=O)Nc3nccs3)cc2)cc1	-20.6%	?	-23.2%	?	-18.6	-23.5%
O=C1CCSC2=C1SCc1sccc12	-3.5%	.	.	.	1.1	.
O=C(CCn1ccc2cc(S(=O)(=O)N3CCCC3)ccc21)NCc1cccc(F)c1	5.0%	?	34.2%	-1.5%	-26.3	-15.5%
Cc1cc(N2C(=O)C(O)=C(C(=O)c3ccco3)C2c2ccccc2F)no1 (stereo not drawn)	1.8%	-0.6%	-0.3%	6.0%	3.1	-21.4%
Cc1ccc(O)c(C(=O)c2cc(C#N)c(=O)n(-c3nccs3)c2)c1	-35.0%	?	25.1µM*	39.8µM*	?	-43.1%
CCCCN(CCCC)C(=O)c1cc2c(=O)n3ccccc3nc2s1	.	7.2%	-5.0%	-18.5%	.	2.7%
Cc1cccc(Nc2sc(C(=O)c3cc4cc(Cl)ccc4o3)c(N)c2C#N)c1	7.6%	-3.6%	10µM*	?	1.0	-10.4%
Cc1c(Cc2ccccc2)c(=O)oc2c(C)c(OCC(=O)N[C@@H](Cc3ccccc3)C(=O)O)ccc12	-11.5%[11.6 µM]	-9.9%	50.1µM*	50.1µM*	-11.6	-17.8%
CCN1C(=O)CC(C(=O)NC)SC1=Nc1cc(Cl)c(O)c(Cl)c1 (stereo not drawn)	8.7%	89.1µM*	-11.3%	0.6%	-17.5	-8.9%
Cc1ccc(CCNC(=O)c2ccc(Cn3c(=O)c4cccn4c4cccnc43)cc2)cc1	.	79.4µM*	?	?	.	-16.9%
C#CCOCCOCCOCCNc1nc(N2CCN(C(=O)[C@H](CCC(=O)O)n3cc(C(N)[C@H](C)CC)nn3)CC2)nc(N2CCN(C(=O)[C@H](CCC(=O)O)n3cc(C(N)[C@H](C)CC)nn3)CC2)n1 (stereo partly drawn)	-7.3%	?	2.4%	25.1µM*	-1.0	-54.1%
Cc1c(Cl)cccc1N=Cc1ccc([N+](=O)[O-])s1	-17.3%	35.5µM*	?	89.1µM*	.	-16.8%
CCC(C(=O)O)N1C(=O)/C(=C/c2cccn2C)SC1=S (stereo not drawn)	-0.2%	?	-0.7%	2.5%	0.9	-32.1%
